Inconclusive results are not listed. Activity calls are given as the source filed them. The call rests on the fitted dose curve; in most records, active means well fitted inhibition curve with a large enough effect; inconclusive means small, poorly fitted or top-dose-only effect; inactive means flat fitted curve, though single readings scatter.
Legend:
Experiment in all cases: qHTS profiling for inhibitors of Plasmodium falciparum proliferation (AID 504749); further: nearly all actives have a fitted effect of over 60% in size
Settings in all cases: P. falciparum in erythrocytes, SYBR Green DNA, 72 h; series mostly up to 28.7 µM
[1] = tested on: CP185
In short: (§1)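 Infected RBCs, 0.3% parasitemia/2.5% Hct final; cpd 72 h, 37 C, 5% CO2; lysis buffer with saponin/triton/SYBR Green I, o/n RT dark; FI 485/535; norm. to artemisinin (0.29 uM) and DMSO.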

[2] = tested on: CP191
In short: as §1

[3] = tested on: CP192
In short: as §1

[4] = tested on: CP194
In short: as §1

[5] = tested on: CP201
In short: as §1

[6] = tested on: CP211
In short: as §1

[7] = tested on: CP215
In short: as §1

[8] = tested on: CP217
In short: as §1

[9] = tested on: CP237
In short: as §1

[10] = tested on: CP238
In short: as §1

[11] = tested on: CP247
In short: as §1

[12] = tested on: CP250
In short: as §1

[13] = tested on: CP252
In short: as §1

[14] = tested on: CP256
In short: as §1

[15] = tested on: CP260
In short: as §1

[16] = tested on: CP262
In short: as §1

[17] = tested on: CP265
In short: as §1

[18] = tested on: CP266
In short: as §1

[19] = tested on: CP268
In short: as §1

Measured: Potency

CC(=O)[C@H]1CC[C@H]2[C@@H]3CC[C@H]4C[C@H](O)CC[C@]4(C)[C@H]3C(=O)C[C@]12C
inactive: all assays above

Nc1ccncc1
inactive: all assays above

Cc1ncc(CNC(=O)N(CCCl)N=O)c(N)n1
inactive: all assays above

CN(C)CCc1ccc(O)cc1
not listed: [18]
inactive: all other assays above

NCC(CC(=O)O)c1ccc(Cl)cc1 (stereo unspecified)
inactive: all assays above

CCC(C(N)=O)N1CCCC1=O (stereo unspecified)
not listed: [16]
inactive: all other assays above

C#CCOC(C(=O)OCCN(C)C)(c1ccccc1)c1ccccc1
inactive: all assays above

— PubChem BioAssay (NCATS)
